This is part of a sample that, as a whole, favours compounds with a hit. Of some 79,000 tested, about 15% had one in any assay. Unmarked numbers belong to inactive results. Active and inactive are the calls of the source. Rule as the data show it: active = growth inhibition above about 70%; inactive = the rest.
Assays:
[1] = NCI Yeast Anticancer Drug Screen. Data for the rad50 strain (AID 155);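 also: 0% = growth of vehicle-only cultures of the same strain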; conditions: S. cerevisiae rad50 strain growth inhibition, hits give high values
Outline: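 Cells are treated with compound, grown, and their growth is then scored against vehicle-only cultures of the same repair-deficient yeast strain.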

[2] = NCI Yeast Anticancer Drug Screen. Data for the mec2-1 strain (AID 157); conditions: S. cerevisiae mec2-1 strain, hits give high values
Outline: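 Cells of the genetically defined mec2-1 yeast strain are incubated with test compound. Inhibition of growth is calculated against vehicle-treated controls.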

[3] = NCI Yeast Anticancer Drug Screen. Data for the sgs1 mgt1 strain (AID 161);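 also: 0% = growth of cultures given vehicle only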; conditions: S. cerevisiae sgs1 mgt1 strain, hits give high values
Outline: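 Mutant yeast exposed to compound; growth scored against vehicle-only wells.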

[4] = NCI Yeast Anticancer Drug Screen. Data for the cln2 rad14 strain (AID 165);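 also: 0% = growth equal to vehicle treated cultures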; conditions: S. cerevisiae cln2 rad14 strain, hits give high values
Outline: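 The screen exposed genetically defined yeast (cln2 rad14) to test compounds and scored growth inhibition relative to vehicle-treated controls.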

[5] = NCI Yeast Anticancer Drug Screen. Data for the bub3 strain (AID 167); conditions: S. cerevisiae bub3 mutant strain, hits give high values
Outline: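 Part of a panel of yeast mutants defective in DNA damage repair or cell cycle regulation. Each strain is grown with compound, and inhibition is calculated relative to solvent-treated cultures.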

[6] = NCI Yeast Anticancer Drug Screen. Data for the mlh1 rad18 strain (AID 175); conditions: S. cerevisiae mlh1 rad18 strain growth inhibition, hits give high values
Outline: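 Compound-treated yeast growth, normalised to vehicle controls. Strain bears defined DNA repair mutations.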

[7] = at 5.0 µM (retest, dose inferred, filed as 0.5)
[8] = at 50.0 µM (retest, dose inferred, filed as 5.0)

Structure (SMILES)	growth inhibition [1, 7]	growth inhibition [1, 8]	growth inhibition ([1]; at 50.0 µM)	growth inhibition [2, 7]	growth inhibition [2, 8]	growth inhibition ([2]; at 50.0 µM)	growth inhibition [3, 7]	growth inhibition [3, 8]	growth inhibition ([3]; at 50.0 µM)	growth inhibition [4, 7]	growth inhibition [4, 8]	growth inhibition ([4]; at 50.0 µM)	growth inhibition [5, 7]	growth inhibition [5, 8]	growth inhibition ([5]; at 50.0 µM)	growth inhibition [6, 7]	growth inhibition [6, 8]	growth inhibition ([6]; at 50.0 µM)
CCCCCCCCCSC(=S)N(C)NC(=O)c1ccccn1	14%	70% (active)	89% (active)	6%	81% (active)	94% (active)	4%	82% (active)	93.8% (active)	-3%	71% (active)	92.1% (active)	-7%	78% (active)	92% (active)	8%	85% (active)	93.7% (active)
CCCC/C=C1\CCC(CN2CCOCC2)C1=O (stereo not given)	56%	100% (active)	90.5% (active)	39%	100% (active)	92.8% (active)	43%	100% (active)	91.4% (active)	44%	98% (active)	90.8% (active)	69%	100% (active)	91.2% (active)	61%	98% (active)	90.7% (active)
ClC1=C(Cl)C(Cl)(Cl)C(Cl)(Cl)C1(Cl)Cl	55%	7%	99.7% (active)	49%	99% (active)	99.5% (active)	59%	62%	99.7% (active)	31%	98% (active)	98% (active)	41%	98% (active)	99.4% (active)	84% (active)	99% (active)	99.2% (active)
O=C1OC(=O)c2ccc([N+](=O)[O-])c3cccc1c23	0%	7%	70.4% (active)	2%	9%	51.6%	2%	2%	76.4% (active)	3%	14%	26.4%	0%	16%	74.2% (active)	0%	13%	82.8% (active)
O=[N+]([O-])C(=C(Nc1ccccc1)Nc1ccccc1)C(Cl)=C(Cl)Cl	97% (active)	100% (active)	89.2% (active)	98% (active)	100% (active)	93% (active)	92% (active)	99% (active)	89.2% (active)	91% (active)	100% (active)	90.7% (active)	94% (active)	100% (active)	91.5% (active)	99% (active)	100% (active)	85.7% (active)
CSc1cc(N)nc(N)n1	3%	-4%	73% (active)	3%	2%	79.3% (active)	4%	14%	80.3% (active)	1%	3%	83.2% (active)	1%	-3%	38.9%	2%	-6%	93.4% (active)
CCCCN(CCCC)S(=O)(=O)c1ccccc1	3%	27%	44.7%	-4%	3%	32.4%	1%	52%	7.85%	-1%	-9%	-11.4%	3%	14%	65.5%	2%	17%	79% (active)
CCCCNCCC(SSSC(CCNCCCC)c1ccc(Cl)cc1)c1ccc(Cl)cc1 (stereo not given)	26%	97% (active)	95.2% (active)	-74%	98% (active)	52.5%	20%	99% (active)	98.4% (active)	17%	97% (active)	20.1%	25%	98% (active)	52.2%	26%	98% (active)	97.7% (active)
C=CCOc1ccc(-c2ccccc2)cc1C(=O)NC	-9%	-5%	1.25%	2%	-6%	6.3%	-2%	20%	5.1%	-42%	-5%	8.95%	-3%	8%	42.9%	-3%	20%	22.1%
CCC1C(c2cccc(OC)c2O)c2cc3c(cc2OC1N1CCCC1)OCO3 (stereo not given)	21%	43%	-66.2%	22%	19%	-19.7%	26%	25%	-52.7%	31%	45%	-28.6%	17%	26%	-5.3%	22%	63%	-29.7%
O=C(Nc1c(Cl)cc([N+](=O)[O-])cc1Cl)/C(=N\Nc1cccc(Cl)c1)c1c(O)c2ccccc2oc1=O	15%	15%	69%	25%	25%	18.1%	14%	14%	-1%	8%	8%	25.7%	5%	5%	31%	26%	26%	47.3%
O=C(O)CCC(=O)NCCNC(=O)CC(=O)O	-152%	-162%	10.7%	-52%	-51%	-14.8%	-57%	-63%	43%	-52%	-48%	36.3%	-68%	-79%	-1.55%	-116%	-107%	9%
O=C1OC(C2OC(=O)C(=O)C2C(=O)c2ccc(Cl)cc2)C(C(=O)c2ccc(Cl)cc2)C1=O (stereo not given)	-3%	63%	82.9% (active)	-3%	37%	11.8%	1%	64%	30.5%	-4%	31%	29.6%	9%	43%	43%	-5%	85% (active)	76.7% (active)
Nc1ccc2c(c1)Cc1c(Cl)cccc1-2	1%	95% (active)	96% (active)	3%	96% (active)	54.4%	3%	90% (active)	89.4% (active)	-12%	92% (active)	80.2% (active)	-3%	94% (active)	94.3% (active)	-1%	95% (active)	95.2% (active)
CCOc1ccc2c(c1)[n+]([O-])c(-c1ccc([N+](=O)[O-])cc1)c(N)[n+]2[O-]	22%	82% (active)	95% (active)	41%	90% (active)	80.5% (active)	38%	96% (active)	96% (active)	21%	76% (active)	94.3% (active)	65%	94% (active)	96% (active)	56%	93% (active)	97.4% (active)
COC(=O)C12CCC(C)(C)CC1C1=CCC3C4(C)CC(O)C(O)C(C)(C(=O)OC)C4CCC3(C)C1(CO)CC2 (stereo not given)	30%	97% (active)	91.5% (active)	30%	99% (active)	91.7% (active)	15%	99% (active)	91.8% (active)	39%	99% (active)	91.4% (active)	26%	99% (active)	88.8% (active)	31%	98% (active)	85.8% (active)
Clc1ccc(C(CCc2ccc(Br)cc2)Cn2ccnc2)c(Cl)c1 (stereo not given)	94% (active)	99% (active)	99.4% (active)	82% (active)	99% (active)	99.5% (active)	87% (active)	99% (active)	59.7%	72% (active)	99% (active)	99.5% (active)	91% (active)	99% (active)	99.2% (active)	71% (active)	98% (active)	99.5% (active)
C=C(C)C1CC/C(C)=C/CCC2(C)OC2CC/C(CO)=C\C1O (stereo not given)	52%	89% (active)	91.1% (active)	80% (active)	96% (active)	93% (active)	41%	95% (active)	93% (active)	48%	85% (active)	91.7% (active)	90% (active)	94% (active)	91.8% (active)	87% (active)	96% (active)	91.5% (active)
CC(C)OC1=C(Cl)C(=O)c2c(cccc2[N+](=O)[O-])C1=O	32%	99% (active)	26.8%	38%	100% (active)	99.1% (active)	48%	99% (active)	99.4% (active)	19%	100% (active)	88.5% (active)	38%	94% (active)	98.5% (active)	41%	100% (active)	71% (active)
NCCOB1c2ccccc2Cc2ccccc21	2%	98% (active)	45.6%	6%	99% (active)	98.7% (active)	-3%	99% (active)	-3.8%	-2%	99% (active)	99% (active)	1%	98% (active)	99.1% (active)	0%	99% (active)	99% (active)
